Data on 40 compounds can be found in PubChem BioAssay (NCATS).

Molecules are shown by their SMILES. Results filed as inconclusive are left out. Active and inactive are the calls of the source. Calls come from the whole dose curve; as a rule, active = well fitted cell-killing curve with a large enough effect; inconclusive = small, poorly fitted or top-dose-only effect, or effect the other way; inactive = no such curve, though single readings can be large or run the other way. Starred links: 1 amine or outer side, 2 acyl side, 3 side chain; linkers in the order of their positions; H or OH if unused. Positions of bridges follow the written chain, without caps; N, C: chain ends. Non-standard residues stand in square brackets, D forms with d. Residues, ends and D or L forms follow the SMILES beside them. Chains are numbered I, II in the order given. Actinocin(9to1) = Cc1c2oc3c(C)ccc(C(=O)[*:1])c3nc-2c(C(=O)[*:2])c(N)c1=O; NMeV = CN[CH](C(=O)O)C(C)C; Sar = CNCC(=O)O
Potency is the fitted concentration of half-maximal effect.

A short description of the assay: Quantitative High-Throughput drug screen in 47 multiple myeloma cell lines against the NCATS MIPE library collection: AMO1_DSMZ cell viability assay (AID 1918927; note: nearly all actives have a fitted effect of over 30% in size). The following applies: AMO1 myeloma cells viability, CellTiter-Glo ATP luminescence, 48 h; series mostly up to 45.8 µM; viability, % of DMSO: at the top concentration. An excerpt:
PI: Beverly A. Mock Ph.D.
Laboratory of Cancer Biology and Genetics,
Center for Cancer Research, National Cancer Institute,
National Institute of Health, Bethesda, Maryland
Drug resistance and disease progression are common in multiple myeloma (MM) patients, underscoring the need for new therapeutic combinations. […] We hypothesized that effective combinations would reduce MYC expression and enhance p16 activity. […] These preclinical data identify potentially useful drug combinations for evaluation in drug-resistant MM and reveal potential mechanisms of combined drug sensitivity.
Described herein is the primary MIPE qHTS used to cherrypick compounds. Validated compounds were then further tested for potential synergistic activiy.
[1] Peat TJ, Gaikwad SM, Dubois W, Gyabaah-Kessie N, Zhang S, Gorjifard S, Phyo Z, Andres M, Hughitt VK, Simpson RM, Miller MA, Girvin AT, Taylor A, Williams D, D'Antonio N, Zhang Y, Rajagopalan A, Flietner E, Wilson K, Zhang X, Shinn P, Klumpp-Thomas C, McKnight C, Itkin Z, Chen L, Kazandijian D, Zhang J, Michalowski AM, Simmons JK, Keats J, Thomas CJ, Mock BA. Drug combinations identified by high-throughput screening promote cell cycle transition and upregulate Smad pathways in myeloma. Cancer Lett. 2023 Aug 1;568:216284. doi: 10.1016/j.canlet.2023.216284. Epub 2023 Jun 24. PMID: 37356470; PMCID: PMC10408729.
SEQUENCE No. (e.g., 1, 2, 3, etc.); […] (e.g., Cells, Incubation, Reagent, etc.); VALUE and DESCRIPTION.
1; Cells; 5 uL; white, solid bottom 1536-well Greiner assay plate.
2; Compounds; 23 nL; Kalypsis pin tool (Wako USA) equipped with a 1536-well pin head to transfer to the assay plates.
3; Incubation; 48 hours; 37C incubation.
4; Reagent;5uL; CellTiter Glo (Promega).
5; Detector; 425V; Luminescence; Viewlux PerkinElmer.
NOTES (numbers refer to Sequence numbers above)
1. The cell-based screening methods employed in this study were like those previously published. Briefly, the corresponding myeloma cell lines were screened in 1,536-well plates with 500 cells, 5-uL per well for inhibition of cell viability (assessed by measuring ATP levels with CellTiterGlo).
2. NCATS MIPE 4.0 library of approved and investigational drugs were added using the Kalypsis pin tool. Wells treated with DMSO only for 100% viability and media only wells for 0% viability were used as controls.
3. The assay plates were covered and incubated for 48 hours in a 37C, 5% CO2 incubator with controlled humidity.
4. After 48 hours, CellTilter-GloTM luminescent substrate mix (Promega) reagent was added to the assay plate and plates we incubated for 5 min at room temperature.
5. Signal was measured as median relative luminescence units on a ViewLux (PerkinElmer) multiplate reader.
[1] Heske CM, Davis MI, Baumgart JT, Wilson K, Gormally MV, Chen L, Zhang X, Ceribelli M, Duveau DY, Guha R, Ferrer M, Arnaldez FI, Ji J, Tran HL, Zhang Y, Mendoza A, Helman LJ, Thomas CJ. Matrix Screen Identifies Synergistic Combination of PARP Inhibitors and Nicotinamide Phosphoribosyltransferase (NAMPT) Inhibitors in Ewing Sarcoma. Clin Cancer Res. 2017 Dec 1;23(23):7301-7311. doi: 10.1158/1078-0432.CCR-17-1121. Epub 2017 Sep 12. PMID: 28899971; PMCID: PMC6636827.
A general note: ATP-based viability assays read luminescence as a measure of living cells.
Turning to `N#Cc1cc(NC(=O)Nc2nnc(-c3ccncc3)s2)ccc1-c1cn[nH]c1`, the “viability, % of DMSO” value was 117% (inactive).

With `COc1cc(C)c(Sc2cnc(NC(=O)c3ccc(CNC(C)C(C)(C)C)cc3)s2)cc1C(=O)N1CCN(C(C)=O)CC1` (stereo not given), the Potency is 5.26 µM (active).

As for `C[C@@H](Oc1ccc2[nH]nc(C=Cc3cnn(CCO)c3)c2c1)c1c(Cl)cncc1Cl`, the “viability, % of DMSO” value was 91.6% (inactive).

As to `Cc1cnc(Nc2ccc(N3CCN(C)CC3)cc2)nc1Nc1cccc(S(=O)(=O)NC(C)(C)C)c1`, the Potency is 1.18 µM (active).

Take `CC(=O)O[C@]1(C(C)=O)CC[C@H]2[C@@H]3C=C(C)C4=CC(=O)CC[C@]4(C)[C@@H]3CC[C@@]21C`: the Potency was 8.33 µM (active).

With `Cc1onc(-c2ccccc2)c1C(=O)N[C@@H]1C(=O)N2[C@@H](C(=O)O)C(C)(C)S[C@@H]12`, the “viability, % of DMSO” value was 120% (inactive).

As to `CN(C)CC(=O)N1CCC(c2ccc(NC(=O)c3ncc(C#N)[nH]3)c(C3=CCCCC3)c2)CC1`, the Potency is 7.43 µM (active).

With `CC(=O)[C@]1(O)Cc2c(O)c3c(c(O)c2[C@@H](O[C@H]2C[C@H](N)[C@@H](O)[C@H](C)O2)C1)C(=O)c1ccccc1C3=O`, the Potency was 0.833 µM (active).

Take `C[C@H]1[C@@H](OC(=O)CCC(=O)O)O[C@@H]2O[C@@]3(C)CC[C@@H]4[C@H](C)CC[C@@H]1[C@@]24OO3`: the Potency was 0.833 µM (active).

With `O=C(C=Cc1ccc(CN(CCO)CCc2c[nH]c3ccccc23)cc1)NO`, the Potency was 0.0935 µM (active).

As to `CC(=O)N1CCN(c2ccc(OCc3nn(C)c(C)c3-c3cccc4c(CCCOc5cccc6ccccc56)c(C(=O)O)n(Cc5cccnc5)c34)cc2)CC1`, the Potency is 0.0526 µM (active).

In the case of `N#CC(=Cc1ccc(O)c(O)c1)C(=O)NCc1ccccc1`, the “viability, % of DMSO” value is 124% (inactive).

For the compound `Nc1ncn([C@@H]2O[C@H](CO)[C@@H](O)[C@@H]2O)c(=O)n1`, the Potency was 1.48 µM (active).

For `Cc1ccc(-n2[nH]c(C)c(N=Nc3cccc(-c4cccc(C(=O)O)c4)c3O)c2=O)cc1C`, the “viability, % of DMSO” value is 111% (inactive).

Regarding `O=c1[nH]c(=O)n([C@H]2C[C@@H](O)[C@@H](CO)O2)cc1F`, the Potency is 1.66 µM (active).

Regarding `Cn1cc(-c2cnn3c(N)c(Br)c([C@H]4CCCNC4)nc23)cn1`, the Potency was 1.48 µM (active).

In the case of `N#CC(=C(O)c1ccc(Cl)cc1Cl)c1nc2cc(Cl)ccc2c(=O)[nH]1`, the Potency is 1.05 µM (active).

Turning to `OCCNC1CCCc2c1[nH]c1ccc(-c3ccccc3)cc21` (stereo not given), the Potency was 16.6 µM (active).

For the compound `CN1CCCN(C(=O)c2cccc(-c3ccc(C=C4C(=O)Nc5ccc(Cl)cc54)o3)c2)CC1`, the Potency is 7.43 µM (active).

Consider `Cn1cc(C2=C(c3c4n(c5ccccc35)CCC(CN)C4)C(=O)NC2=O)c2ccccc21` (stereo not given), for which the Potency is 10.5 µM (active).

As for `C=CCNC1=C2C[C@@H](C)C[C@H](OC)[C@@H](O)[C@@H](C)C=C(C)[C@H](OC(N)=O)[C@@H](OC)C=CC=C(C)C(=O)NC(=CC1=O)C2=O`, the Potency is 0.0935 µM (active).

`CNC(=O)Nc1ccc(-c2nc(N3CC4CCC(C3)O4)c3cnn(C4CCC5(CC4)OCCO5)c3n2)cc1`: the Potency is 0.0166 µM (active).

For `CC(C)[C@H](CO)Nc1nc(Nc2cccc(Cl)c2)c2ncn(C(C)C)c2n1`, the “viability, % of DMSO” value is 142% (inactive).

Take `CC(C(C)N1CC(=O)NC(=O)C1)N1CC(=O)NC(=O)C1` (stereo not given): the Potency was 0.332 µM (active).

Consider `C=C(C)[C@@H]1CC[C@]2(C(=O)O)CC[C@]3(C)[C@H](CC[C@@H]4[C@@]5(C)CC[C@H](O)C(C)(C)[C@@H]5CC[C@]43C)[C@@H]12`, for which the “viability, % of DMSO” value was 109% (inactive).

Regarding `O=C1NC(=O)C(=Cc2ccc3nccc(-c4ccncc4)c3c2)S1`, the Potency is 0.372 µM (active).

For `CCCCCCCCCCCCCCCC(=O)OC[C@@H](NC(=O)C(Cl)Cl)[C@H](O)c1ccc([N+](=O)[O-])cc1`, the “viability, % of DMSO” value was 115% (inactive).

For `CC(C)C[C@H](NC(=O)CNC(=O)c1cc(Cl)ccc1Cl)B1OC(=O)CC(CC(=O)O)(C(=O)O)O1` (stereo not given in full), the Potency was 0.0235 µM (active).

Take `CC(C)N1[N]C(=C2C=c3cc(O)ccc3=N2)c2c(N)ncnc21`: the Potency is 0.662 µM (active).

With `C=C1C[C@@]2(O)O[C@@]3(C[C@H]2C(C)C)[C@H](C)CC[C@H]13`, the “viability, % of DMSO” value is 99.5% (inactive).

As to `O=C1CSC(=O)N1C(CCc1ccncc1)COc1ccc(-c2cccc([N+](=O)[O-])c2)cc1` (stereo not given), the “viability, % of DMSO” value is 110% (inactive).

For `Cn1cc(-c2ccc3ncc(Cc4ccc5ncccc5c4)n3n2)cn1`, the Potency is 14.8 µM (active).

Regarding `Cc1c2oc3c(C)ccc(C(=O)NC4C(=O)NC(C(C)C)C(=O)N5CCCC5C(=O)N(C)CC(=O)N(C)C(C(C)C)C(=O)OC4C)c3nc-2c(C(=O)NC2C(=O)NC(C(C)C)C(=O)N3CCCC3C(=O)N(C)CC(=O)N(C)C(C(C)C)C(=O)OC2C)c(N)c1=O` (stereo not given) (I: TVP[Sar][NMeV] / II: TVP[Sar][NMeV]; ester I:1-I:C, II:1-II:C; linker I:N-II:N via Actinocin(9to1); configuration not given here), the “viability, % of DMSO” value is 2.33% (inactive).

Take `Cn1c(Nc2ccc(C(F)(F)F)cc2)nc2cc(Oc3ccnc(-c4ncc(C(F)(F)F)[nH]4)c3)ccc21`: the Potency is 9.35 µM (active).

For the compound `C[N+]1(C)[C@@H]2C[C@@H](OC(=O)C(O)(c3cccs3)c3cccs3)C[C@H]1[C@@H]1O[C@@H]12`, the “viability, % of DMSO” value was 115% (inactive).

With `Cn1cc(CNCC2CCN(c3ncc(C(=O)NO)cn3)CC2)c2ccccc21`, the Potency was 0.0526 µM (active).

In the case of `O=c1c(O)c(-c2ccc(O)c(O)c2)oc2cc(O)ccc12`, the Potency was 10.5 µM (active).

With `CC[C@]12C=CCN3CC[C@@]4(c5cc([C@@]6(C(=O)OC)C[C@H]7C[C@@H](C(C)(F)F)CN(Cc8c6[nH]c6ccccc86)C7)c(OC)cc5N(C)[C@H]4[C@@](O)(C(=O)OC)[C@H]1OC(C)=O)[C@@H]32`, the Potency is 0.0059 µM (active).

For `O=C1c2cccc(O)c2C(=O)c2c(O)cc(CO)cc21`, the “viability, % of DMSO” value is 100% (inactive).

For the compound `CCCCCCCCCCCC(CC1OC(=O)C1CCCCCC)OC(=O)C(CC(C)C)NC=O` (stereo not given), the “viability, % of DMSO” value is 115% (inactive).
